Measurements: PubChem BioAssay (NCATS)
“And” between values parts separate entries of the source, which are not always exact repeats. Equal values may be shown once. Results filed as inconclusive are left out. Values without a mark were called inactive. The source made the active and inactive calls. Calls come from the whole dose curve; as a rule, active = well fitted curve in the direction sought with a large enough effect; inconclusive = small, poorly fitted or top-dose-only effect, or another doubt; inactive = no such curve, though single readings can be large; an effect the other way counts as inactive or inconclusive. Positions of bridges follow the written chain, without caps; N, C: chain ends. Non-standard residues stand in square brackets, D forms with d. Residues, ends and D or L forms follow the SMILES beside them. ξ: configuration not given here. *: point of attachment. Octanoyl(6-Me) = CCC(C)CCCCC(=O)*; ξThr(3R) = C[C@@H](O)C(N)C(=O)O; dDab = NCC[C@@H](N)C(=O)O; Dab = NCC[C@H](N)C(=O)O

Key:
[1] = target: Cellular tumor antigen p53 (Homo sapiens) (UniProt P04637); experiment: Primary qHTS for small molecule compounds that upregulate eGFP-tagged delta133p53alpha (in N-terminal) cells. (AID 2060322); settings: NCI-H358 eGFP-delta133p53alpha fluorescence, 24 h; activation: hits give high values; note: nearly all actives have a fitted effect of over 75% in size;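 for activation: series mostly up to about 56 µM; 0% = DMSO vehicle and 100% = reference activator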
In short: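 NCI-H358 cells pre-induced 24 h with 10 ng/ml doxycycline to express N-terminal eGFP-delta133p53alpha, then dosed 24 h at 37C without doxycycline; fixed, Hoechst-stained, GFP intensity by laser scanning cytometry, normalized to DMSO (0%) and 57.5 uM 5-azacytidine (100%).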

[2] = BET inhibitor-based combinations targeting novel dependencies in MECOM-rearranged (r) AML: SET-2 cell line (AID 2202231); settings: SET-2 AML cells viability, CellTiter-Glo luminescence, 48 h; viability: hits give low values, concentration not given here; note: nearly all actives have a fitted effect of over 35% in size;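 for viability: plate controls were DMSO treated cells for no effect and wells without cells for full effect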
In short: (§1)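 Each compound was tested at eleven concentrations on cells seeded at 500/well. After two days' incubation, ATP-based luminescence reported viability; responses relative to DMSO and blank wells yielded AUC and cell-line-centred Z-AUC.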

[3] = BET inhibitor-based combinations targeting novel dependencies in MECOM-rearranged (r) AML: OCI-AML3 cell line (AID 2202232); settings: Potency: OCI-AML3 viability; note: nearly all actives have a fitted effect of over 35% in size
In short: as §1

[4] = BET inhibitor-based combinations targeting novel dependencies in MECOM-rearranged (r) AML: MV-4-11 cell line (AID 2202233); note: nearly all actives have a fitted effect of over 45% in size
In short: (§2)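 First, 500 cells per well were seeded; next, drugs were pinned as 11-point doses; then plates sat 48 hr in the incubator; finally CellTiter-Glo was added and luminescence read, with AUC and Z-AUC computed.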

[5] = BET inhibitor-based combinations targeting novel dependencies in MECOM-rearranged (r) AML: HNT-34 cell line (AID 2202234); note: nearly all actives have a fitted effect of over 35% in size
In short: as §2

[6] = BET inhibitor-based combinations targeting novel dependencies in MECOM-rearranged (r) AML: UCSD-AML1 cell line (AID 2202235); note: nearly all actives have a fitted effect of over 40% in size
In short: as §2

[7] = BET inhibitor-based combinations targeting novel dependencies in MECOM-rearranged (r) AML: AML-191 cell line (AID 2202236; note: nearly all actives have a fitted effect of over 35% in size)
In short: as §1

[8] = BET inhibitor-based combinations targeting novel dependencies in MECOM-rearranged (r) AML: AML-194 cell line (AID 2202237; note: nearly all actives have a fitted effect of over 40% in size)
In short: as §1
Potency is the fitted concentration of half-maximal effect.

Cellular tumor antigen p53 (Homo sapiens), sequence (P04637 whole entry, looked up): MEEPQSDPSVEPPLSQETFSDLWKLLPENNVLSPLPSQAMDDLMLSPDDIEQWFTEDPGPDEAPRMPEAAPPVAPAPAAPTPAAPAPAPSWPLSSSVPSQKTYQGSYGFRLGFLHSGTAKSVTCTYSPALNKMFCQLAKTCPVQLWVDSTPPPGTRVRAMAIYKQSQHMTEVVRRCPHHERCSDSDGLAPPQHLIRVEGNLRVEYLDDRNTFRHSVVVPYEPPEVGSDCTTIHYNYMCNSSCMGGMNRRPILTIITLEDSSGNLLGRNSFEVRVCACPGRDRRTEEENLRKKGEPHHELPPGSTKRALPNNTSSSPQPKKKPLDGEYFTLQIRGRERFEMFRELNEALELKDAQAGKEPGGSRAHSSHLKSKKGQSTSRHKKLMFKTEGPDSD

| SMILES | activation [1] | Potency [2] | Potency [3] | Potency [4] | Potency [5] | Potency [6] | Potency [7] | Potency [8] | Potency [1] | viability [2] |
| --- | --- | --- | --- | --- | --- | --- | --- | --- | --- | --- |
| COc1cc(OC2CCN(C)CC2)ccc1Nc1ncc2c(n1)n(C1CCCC1)c(=O)n2C | 2.88% | 4.68 µM (active) | 13.2 µM (active) | 3.32 µM (active) | 13.2 µM (active) | 14.8 µM (active) | 18.6 µM (active) | 16.6 µM (active) | – | – |
| CNC(=O)c1cc(Oc2ccc(NC(=O)Nc3cc(C(C)(C)C)nn3-c3ccc4ncccc4c3)c(F)c2)ccn1 | – | 18.6 µM (active) | 23.5 µM (active) | 0.0468 µM (active) | 0.148 µM (active) | 16.6 µM (active) | 20.9 µM (active) | 20.9 µM (active) | 5.36 µM (active) | – |
| CN(Cc1cc(Br)cc(Br)c1N)C1CCCCC1 | -11.7% and 14.8% | – | inactive | inactive | inactive | inactive | inactive | inactive | – | 102% |
| CCC(C)CCCCC(=O)N[C@@H](CCN)C(=O)NC(C(=O)N[C@H](CCN)C(=O)N[C@@H]1CCNC(=O)C([C@@H](C)O)NC(=O)[C@@H](CCN)NC(=O)[C@@H](CCN)NC(=O)[C@@H](CC(C)C)NC(=O)[C@H](Cc2ccccc2)NC(=O)[C@H](CCN)NC1=O)[C@@H](C)O (stereo partly drawn) ({Octanoyl(6-Me)}-[Dab][ξThr(3R)][dDab][dDab][Dab]F[dL][dDab][dDab][ξThr(3R)]; lactam 4-C) | 11.9% | – | inactive | inactive | inactive | inactive | inactive | inactive | – | 126% |
| Cc1ccccc1N1C(=O)c2cc(S(N)(=O)=O)c(Cl)cc2NC1C (stereo not given) | -15.9% and -14.5% | – | inactive | inactive | inactive | inactive | inactive | inactive | – | 115% |
| O=NN(CCCl)C(=O)NC1CCCCC1 | -3.35% and 3.74% | – | inactive | inactive | inactive | inactive | inactive | inactive | – | 112% |
| COc1cc([C@@H]2c3cc4c(cc3[C@H](O)[C@H]3COC(=O)[C@@H]23)OCO4)cc(OC)c1OC | 31.7% | 1.18 µM (active) | 0.833 µM (active) | 0.833 µM (active) | 0.417 µM (active) | 0.468 µM (active) | 0.662 µM (active) | 0.525 µM (active) | – | – |
| CC1Cc2ccccc2N1NC(=O)c1ccc(Cl)c(S(N)(=O)=O)c1 (stereo not given) | -9.21% and -1.28% | – | inactive | inactive | inactive | inactive | inactive | inactive | – | 112% |
| COc1cc(C(=O)NC2CCN(C)CC2)ccc1Nc1ncc2c(n1)N(C1CCCC1)CCC(=O)N2C(C)C | 7.36% | 23.5 µM (active) | 14.8 µM (active) | 6.61 µM (active) | 16.6 µM (active) | – | 18.6 µM (active) | 23.5 µM (active) | – | – |
| Cc1cc2nc3c(=O)[nH]c(=O)nc-3n(CC(O)C(O)C(O)CO)c2cc1C (stereo not given) | -37.4% | – | inactive | inactive | inactive | inactive | inactive | inactive | – | 106% |
| CNNCc1ccc(C(=O)NC(C)C)cc1 | -0.837% | – | inactive | inactive | inactive | inactive | inactive | inactive | – | 112% |
| CCn1cc(C(=O)O)c(=O)c2cc(F)c(N3CCNCC3)cc21 | -8.37% and 13.6% | – | inactive | inactive | inactive | inactive | inactive | inactive | – | 96.1% |
| O=c1[nH]nc(Sc2ncc([N+](=O)[O-])s2)n1-c1ccc2c(c1)OCCO2 | -12.9% | 7.42 µM (active) | 2.95 µM (active) | 1.86 µM (active) | 3.32 µM (active) | 9.34 µM (active) | – | 7.42 µM (active) | – | – |
| NNCCc1ccccc1 | 11.9% and 3.32% and -5.28% | – | 7.42 µM (active) | inactive | inactive | inactive | – | inactive | – | 108% |
| Oc1ccc(C2=Cc3ccc(O)cc3OC2)cc1 | 5.86% | 2.09 µM (active) | 0.525 µM (active) | 0.662 µM (active) | 1.18 µM (active) | 1.32 µM (active) | 2.95 µM (active) | 10.5 µM (active) | – | – |
| NNC(=O)c1ccncc1 | -11.9% and -4.14% | – | inactive | inactive | inactive | inactive | inactive | inactive | – | 110% |
